The record followed here is PubChem BioAssay (NCATS).

Records with an inconclusive call do not appear. Active and inactive are the calls of the source. The call rests on the fitted dose curve; in most records, active means well fitted inhibition curve with a large enough effect; inconclusive means small, poorly fitted or top-dose-only effect; inactive means no such curve, though single readings can be large or run the other way.
Potency means the concentration at half of the fitted maximal effect.

This experiment can be described thus: P-glycoprotein substrates identified in KB-3-1 adenocarcinoma cell line, qHTS therapeutic library screen (AID 1346986). Further: nearly all actives have a fitted effect of over 60% in size.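 Further: potency is for cytotoxicity meaning loss of cell viability.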 The following applies: KB-3-1 parental cells viability, CellTiter-Glo, 72 h; series mostly up to 44.5 µM; activity change, negative = cytotoxicity: at the top concentration. The method, boiled down:
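Cells seeded 500/well in DMEM/10% FCS; compounds pinned in dose-response; 72 h incubation; CellTiter-Glo added, 5 min, luminescence. KB-8-5-11 run ±tariquidar to test reversal of P-gp resistance.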
(In general: qHTS replaces the single test concentration by a dilution series.)
On to `Cc1nc(NC(=O)N2CCCC2C(N)=O)sc1-c1csc(C(C)(C)C)n1` (stereo not given), for which the result was inactive. With `COC(C(=O)N1Cc2[nH]nc(NC(=O)c3ccc(N4CCN(C)CC4)cc3)c2C1)c1ccccc1` (stereo not given), the Potency was 0.517 µM (active). Take `CC(C)(F)C[C@@H](N[C@@H](c1ccc(-c2ccc(S(C)(=O)=O)cc2)cc1)C(F)(F)F)C(=O)NC1(C#N)CC1`: the outcome was inactive. Still for that read-out and setting: for `C=CC(C)(C)c1[nH]c2cc3c(cc2c1CC1NC(=O)C2=CCCN2C1=O)C=CC(C)(C)O3` (stereo not given) the value was “inactive [at 17.4 µM]”; for `CC(=O)O[C@@H]1c2c3c(cc(O)c2C(=O)O[C@@H]1C)O[C@@]1(C)[C@@H](O)C[C@H]2C(C)(C)C(=O)C=C[C@]2(C)[C@@H]1C3`, “inactive [at 17.4 µM]”; for `[N-]=[N+]=N[C@]1(CO)O[C@@H](n2ccc(=O)[nH]c2=O)[C@@H](O)[C@@H]1O`, “inactive”.

Regarding `COC(=O)CC(O)CC(O)/C=C/c1c(C)ccc2c1C(O)CC(C)C2` (stereo not given), the outcome was inactive.

Take `CC(=O)N1CCN(C(=O)Cc2ccc(Nc3ncc(F)c(Nc4ccc(C(=O)Nc5ccccc5Cl)cc4)n3)cc2)CC1`: the Potency is 2.91 µM (active). As to `C/C1=C\CCC(C)CCO[C@@H]2O[C@H](CO[C@@H]3OC[C@H](O)[C@H](O)[C@H]3OC1=O)[C@@H](O)[C@H](O)[C@H]2O` (stereo not given in full), the “outcome” value is “inactive [at 17.4 µM]”. Regarding `CC(C)(O)/C=C/CC(C)(O)C1C(O)CC2(C)C3CCC4C(C)(C)C(=O)CCC4(C)C3CCC12C` (stereo not given), the “outcome” value was “inactive [at 17.4 µM]”. Consider `CC(=O)OC1CC2C3(C)CCC(OC(=O)CC(=O)O)C(C)(C)C3CCC2(C)C2(C)CCC(C3(C)CCC(=O)O3)C12` (stereo not given), for which the “outcome” value was “inactive [at 17.4 µM]”. In the case of `CCOc1cc(C)c(Cl)cc1S(=O)(=O)n1cnc2ccccc21`, the “outcome” value is “inactive [at 17.4 µM]”. Turning to `CC(=O)c1ccc2c(c1)C(O)C(C(C)(C)O)O2` (stereo not given), the result was inactive.

On to `CC12CCC(=O)C=C1C(O)CC1C2C(O)CC2(C)C1CC[C@]2(O)C(=O)CO` (stereo not given in full), for which the outcome was “inactive [at 9.29 µM]”. The same measure, in the same setting: for `C=C1[C@H](OC(C)=O)[C@H]2[C@@H](OC(C)=O)[C@](C)(OC(C)=O)C[C@]2(OC(C)=O)C(=O)[C@H](C)/C=C/C(C)(C)C(=O)[C@H](OC(=O)C(C)C)[C@H]1OC(C)=O` the value was “inactive [at 17.4 µM]”; for `COC(=O)[C@H](O)[C@H]1C(C)(C)[C@H](OC(=O)C(C)C)[C@@]2(O)C(=O)[C@]1(C)C1CC[C@]3(C)C(CC(=O)O[C@H]3c3ccoc3)[C@]13O[C@@H]32` (stereo not given in full), “inactive [at 17.4 µM]”; for `CS(=O)(=O)c1ccc([C@H](CC2CCCC2)C(=O)Nc2nccs2)cc1`, “inactive”.

As to `O=C(O)/C=C/c1ccc(O)c(O[C@@H]2O[C@H](CO)[C@@H](O)[C@H](O)[C@H]2O)c1`, the result was inactive. For the compound `COc1cc2ncnc(Nc3cccc(Cl)c3F)c2cc1OC(=O)N1CCN(C)C[C@H]1C`, the Potency result is “inactive”.

As to `CC(C)=C/C=C\[C@H](C)[C@H]1CC[C@]2(C)C[C@@H]3C(C)=CC(=O)C3/C(CO)=C\C[C@@H]12` (stereo not given in full), the result was inactive. `Nc1ncnc2c1ncn2CCNCCCCCO`: the outcome was inactive.

In the case of `CC(=O)c1cc2c(cc1O)OC(C)(C)C=C2`, the outcome was inactive. Still for that read-out and setting: for `CC1CCC2C(C)(C)[C@@H](O)CC[C@]2(C)C12Cc1c(O)cc3c(c1O2)CN(C(CCC(=O)O)C(=O)O)C3=O` (stereo not given in full) the value was “inactive [at 17.4 µM]”; for `COC(=O)C1=CO[C@@H](O[C@@H]2O[C@H](CO)[C@@H](O)[C@H](O)[C@H]2O)[C@H]2[C@@H]1C=C[C@@]21C=C([C@H](C)O)C(=O)O1`, “inactive [at 17.4 µM]”. As for `COc1cc2c(cc1OC)CC(=O)N(CCCNC[C@H]1Cc3cc(OC)c(OC)cc31)CC2`, the outcome was inactive. As for `C[C@@H]1O[C@@H](O[C@H]2[C@@H](OC(=O)[C@]34CCC(C)(C)CC3C3=CCC5[C@@]6(C)C[C@H](O)[C@H](O[C@@H]7O[C@H](C(=O)O)[C@@H](O)[C@H](O)[C@H]7O)[C@@](C)(C(=O)O)C6CC[C@@]5(C)[C@]3(C)CC4)OC[C@H](O)[C@@H]2O)[C@H](O)[C@H](O)[C@H]1O[C@@H]1OC[C@@H](O)[C@H](O)[C@H]1O` (stereo not given in full), the outcome is “inactive [at 9.29 µM]”. On to `OC[C@H]1O[C@@H](OC[C@H]2O[C@@H](OC/C=C/c3ccccc3)[C@H](O)[C@@H](O)[C@@H]2O)[C@@H](O)[C@@H]1O`, for which the “outcome” value was “inactive [at 17.4 µM]”. For `Cc1cc(Nc2nc(NC(C)c3ncc(F)cn3)ncc2Cl)n[nH]1` (stereo not given), the result was inactive.

`C=C1CC2C(C)(CCC(=O)O)C(C(C)(C)O)CCC2(C)C2C(=O)OC(C)(C(=O)OC)C(=O)C12C` (stereo not given): the “outcome” value is “inactive [at 17.4 µM]”. Regarding `C[C@@H]1O[C@@H](O[C@H]2[C@H](O[C@H]3CC[C@@]4(C)C(CC[C@]5(C)C4CC=C4[C@@H]6CC(C)(C)CC[C@]6(C(=O)O[C@@H]6OC[C@H](O)[C@H](O)[C@H]6O[C@@H]6O[C@@H](C)[C@H](O[C@@H]7O[C@H](CO)[C@@H](O)[C@H](O)[C@H]7O)[C@H](O)[C@H]6O)[C@H](O)C[C@]45C)C3(C)C)O[C@H](CO)[C@@H](O[C@@H]3OC[C@@H](O)[C@H](O)[C@H]3O)[C@@H]2O)[C@H](O)[C@H](O)[C@H]1O` (stereo not given in full), the outcome is “inactive [at 9.29 µM]”.
